Laboratory results: PubChem BioAssay AID602393 (Broad Institute, 2012)
Out of some 350,000 compounds screened, about 7,000 (2%) were called active. The full list was thinned out, with actives kept by preference. Values without a mark were called inactive. Rule as the data show it: active = activation above about 40%; inconclusive = no clear call, values can overlap the other calls; inactive = below that.

Experiment: Bmi1 luciferase reporter increase in mESCs, primary screen, esBAF inhibitor project, mouse ES cells, Bmi1 luciferase knock-in, single point (AID 602393);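 also: 0% = median of the plate's neutral control wells and 100% = double that signal; a rise in the Bmi1 reporter signal indicates esBAF inhibition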
Conditions: 24 h, at 12.5 µM, stronger effect = higher value

In the case of `CC(C)(C)c1ccc(OC(=O)N2CCCCC2)cc1`, the reporter increase is reported as 91.1% (active).
In the case of `CN(C)C(=O)Oc1ccc2c(c1)O/C(=C\c1ccccc1)C2=O`, the reporter increase is reported as 46.6% (active).
For `COc1ccc2c(c1)NP(=S)(c1ccccc1)N2` (stereo not given), the reporter increase was 43.7% (active).

Compared with `CN1CCN(C(=O)COc2ccc(C(C)(C)C)cc2Br)CC1`, `CSCCC(c1nnnn1C(C)(C)C)N1CCC(n2c(=O)[nH]c3ccccc32)CC1` (stereo not given) is lower in reporter increase: 1.71% for the first, -9.76% for the second.

Compared with `O=C(NC1CCCCC1)N1Cc2cc(N3CCCCC3)ccc2-n2nncc2C1`, `S=C(NCCc1ccccc1)N1Cc2cc(N3CCOCC3)ccc2-n2nncc2C1` is lower in reporter increase: 5.49% for the first, 0.039% for the second.

Compared with `O=P(OC1=CCCCC1)(c1ccccc1)c1ccccc1`, `COC(=O)C1=C(c2ccc(OCc3ccccc3)cc2)C[C@@H]2CC[C@H]1N2C(=O)NCc1cccc(F)c1` is higher in reporter increase: -0.107% for the first, 3.43% for the second.

Going from `CN(C)C(=O)Oc1ccc(NC(=O)N2CCOCC2)cc1` to `C[C@H](CO)N1C[C@H](C)[C@H](CN(C)C(=O)Oc2ccc3ccccc3c2)OCc2cnnn2CCCC1=O`, the reporter increase rises from -0.475% to 2.57%.

First: N#Cc1cccc(-c2ccc([C@H]3[C@@H](CO)N4CCCCN(C(=O)Cc5cccnc5)C[C@@H]34)cc2)c1
Second: O=C(O)[C@H]1[C@H](CO)[C@H]2Cn3c(ccc(-c4ccccc4F)c3=O)[C@@H]1N2C(=O)c1cccnc1
The reporter increase of the first is higher: 0.128% for the first, -1.7% for the second.

First: COC(=O)[C@H]1[C@H](CO)[C@H]2Cn3c(cccc3=O)[C@H]2N1CC1CC1
Second: Cc1cc(C)c2c(c1)NP(=S)(c1ccccc1)N2 (stereo not given)
The reporter increase of the first is lower: 0.469% for the first, 7.37% for the second.
